The entries come from a sample that favours hits as a whole.
PNC inhibitor = blocks assembly of the perinucleolar compartment; PC3M PTB-GFP, PNC prevalence imaging, 16 h; stronger effect = lower value; activity change (PNC), negative = inhibition, % at 10 µM; hit rate 3.1% among 140,000;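 active means readout at or below -70, meaning at least 70% loss of cells showing the perinucleolar compartment, a nuclear body marking cancer cells; inconclusive means readout between -30 and a set limit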;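 further: plate controls were DMSO wells for no effect and camptothecin positive control wells for full effect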
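PC3M cells stably expressing PTB-GFP, 750–1000 cells/well, treated 16 h at 37 °C with compound (23 nl of library stock), in duplicate. After paraformaldehyde fixation and Hoechst stain, imaged at 20x; PNC prevalence scored by image analysis.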
HttQ103 aggreg = reduces HttQ103-GFP aggregates in PC12 cells; Potency, µM (doses to about 46.1 µM), inactives show top-dose activity change, negative = inhibition, hits mostly inhibitors; hit rate 1.1% among 220,000; PC12 HttQ103-GFP aggregates, Acumen cytometry, 40 h; AID 1688; further: potency means the concentration at half of the fitted maximal effect; on the % scale 0 is the no-effect control and ±100 the full control effect; nearly all actives have a fitted effect of over 60% in size
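PC12 cells with ecdysone-inducible HTT exon1 Q103-GFP, induced by 100 nM tebufenozide, given compounds in a concentration series. GFP aggregates (1–25 um, 6 SD above background) counted in lysates by laser-scanning cytometry, 488 nm excitation.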
HTT cytoprotect = cytoprotection in Huntington HTT-Q103 PC12 cell model; PC12 HTT-Q103 induced, cytoprotection, ATP luminescence, 40 h; Potency, µM (series often up to 56.4 µM), inactives show cytoprotection (ATP increase), hits mostly activators; hit rate 0.14% among 230,000; AID 1471; further: potency means the concentration at half of the fitted maximal effect; % of control where 0% means no effect; nearly all actives have a fitted effect of over 45% in size
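ATP quantification (ATPlite) reports survival of PC12 cells in which tebufenozide, 100 nM final, switches on Htt exon 1 with 103 glutamines linked to GFP; compounds are titrated.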
* = called active by the depositor; [ ] = dose if it differs, or a comment. Unless noted, the call rests on the fitted dose curve; in most records, active means well fitted curve in the direction sought with a large enough effect; inconclusive means small, poorly fitted or top-dose-only effect, or another doubt; inactive means no such curve, though single readings can be large; an effect the other way counts as inactive or inconclusive.

What do the screens show for `CCCCOc1ccc(N2C(=O)CC(NCCc3ccc(S(N)(=O)=O)cc3)C2=O)cc1` (configuration not stated)?
PNC inhibitor: -82*; HttQ103 aggreg: 9%; HTT cytoprotect: -11%

How did CC1(C(=O)CSc2nc3ccccc3[nH]2)CCC(=O)O1 (configuration not stated) do in these assays?
PNC inhibitor: -100*; HttQ103 aggreg: -4%; HTT cytoprotect: -13%[10 µM]

How did CCN(CC)c1ccc(/C=N/NC(=O)c2ccco2)cc1 do in these assays?
PNC inhibitor: -94*; HttQ103 aggreg: inconclusive; HTT cytoprotect: -29%[10 µM]

What do the screens show for `Cc1cc(C)nc(NC(=O)c2cc([N+](=O)[O-])cc([N+](=O)[O-])c2)n1`?
PNC inhibitor: -113*; HttQ103 aggreg: -15%

Results for Cc1ccc(N2C(=O)c3cccc4c(N5CCN(C)CC5)ccc(c34)C2=O)c2cccnc12 ?
PNC inhibitor: -83*; HttQ103 aggreg: 0%; HTT cytoprotect: 24%[10 µM]

How did Cc1ccccc1CN1CCN(CC(=O)NCc2ccccc2)C1=O do in these assays?
PNC inhibitor: inconclusive; HttQ103 aggreg: -3%; HTT cytoprotect: 4.5µM*

What do the screens show for `O=C(c1ccc(Cl)c(Cl)c1)N1CCC(O)(CN2CCOCC2)CC1`?
HttQ103 aggreg: 7%; HTT cytoprotect: -16%

Results for Cc1ccc(CNC(=O)CCCNS(=O)(=O)c2cccc3nonc23)cc1 ?
PNC inhibitor: 14; HttQ103 aggreg: 8%; HTT cytoprotect: 25%

How did COc1ccccc1C(=O)NC(=O)CSc1cccc[n+]1[O-] do in these assays?
HttQ103 aggreg: -7%; HTT cytoprotect: 2%

Results for COC(=O)CSc1nnc(CNC(=O)c2cc(OC)c(OC)c(OC)c2)n1C ?
PNC inhibitor: inconclusive; HttQ103 aggreg: 0%; HTT cytoprotect: -6%

How did O=Cc1ccccc1Oc1ccccc1 do in these assays?
PNC inhibitor: 27; HttQ103 aggreg: -7%; HTT cytoprotect: 6%[10 µM]

How did O=C(c1ccc(S(=O)(=O)c2cccc(Cl)c2)c([N+](=O)[O-])c1)N1CCN(c2ccccn2)CC1 do in these assays?
HttQ103 aggreg: 11µM*; HTT cytoprotect: -205%

Results for O=C(O)C1CC=CCC1C(=O)Nc1ccc(F)c(F)c1 (configuration not stated) ?
PNC inhibitor: -19; HttQ103 aggreg: 6%; HTT cytoprotect: 13%

Results for COC(=O)[C@@]1(Cc2ccccc2)[C@H]2c3cc(C(=O)N4CCCC4)n(CCc4ccccn4)c3C[C@H]2CN1C(=O)c1ccccc1 ?
HTT cytoprotect: 14%

What do the screens show for `O=C(NCc1ccc(C(F)(F)F)cc1)C12CN(Cc3ccccc3)CC1C(c1cccc([N+](=O)[O-])c1)=NO2` (configuration not stated)?
PNC inhibitor: 19; HttQ103 aggreg: -7%; HTT cytoprotect: -8%[10 µM]

How did COc1ccc(CC(=O)NCc2nnc(SCc3ccc([N+](=O)[O-])cc3)n2C)cc1 do in these assays?
HttQ103 aggreg: 7%; HTT cytoprotect: -3%

Results for O=C(O)c1ccc(CNc2ccccc2C(=O)O)cc1 ?
PNC inhibitor: -131*; HttQ103 aggreg: -15%; HTT cytoprotect: 2%[10 µM]

How did Cc1ccc2cc(/C=N/Nc3nc4ccccc4[nH]3)c(Cl)nc2c1 do in these assays?
PNC inhibitor: -88*; HttQ103 aggreg: 23%; HTT cytoprotect: -32%[10 µM]

Results for CCOC(=O)CSc1nc(C)nc2c1sc1nc(C)c(C(C)=O)c(-c3ccc(OC)cc3)c12 ?
PNC inhibitor: -10; HttQ103 aggreg: -1%; HTT cytoprotect: 3%[10 µM]

How did CCc1nc2ccc(C(=O)O)cc2nc1CC do in these assays?
PNC inhibitor: 36; HttQ103 aggreg: -11%; HTT cytoprotect: -34%[10 µM]

How did CSc1nsc(SCC(=O)Nc2ccc(Br)cn2)n1 do in these assays?
PNC inhibitor: -3; HttQ103 aggreg: 2%; HTT cytoprotect: -11%

What do the screens show for `Cc1cc(C)n2c(-c3ccccc3Cl)nnc2n1`?
PNC inhibitor: -109*; HttQ103 aggreg: 9%

How did Cc1[nH]c2ccccc2c1C(=O)COC(=O)Cn1c(C(F)(F)F)nc2ccccc21 do in these assays?
PNC inhibitor: -105*; HttQ103 aggreg: -9%; HTT cytoprotect: 3%[10 µM]

Results for CCOC(=O)c1ccc(NC2=CC(=O)C(=O)c3ccccc32)cc1 ?
PNC inhibitor: 18; HttQ103 aggreg: inconclusive; HTT cytoprotect: -82%

What do the screens show for `COC(=O)C1=C(C)N(Cc2ccccc2)c2c(C(=O)OC)c(C(=O)OC)c(C(=O)OC)c(=O)n2C1c1ccccc1` (configuration not stated)?
HTT cytoprotect: -8%[10 µM]

What do the screens show for `Cc1ccc(Oc2nc3ccccn3c(=O)c2/C=C(\C#N)C(=O)NC2CCS(=O)(=O)C2)cc1` (configuration not stated)?
HttQ103 aggreg: 7%[9.22 µM]; HTT cytoprotect: -6%[10 µM]

Results for CCOC(=O)c1c(=O)n(O)c2ccc(C)cc2[n+]1[O-] ?
PNC inhibitor: inconclusive; HttQ103 aggreg: -5%; HTT cytoprotect: -16%

How did CCN(CC)C(=O)CN(C#N)c1nc(OC)nc(N(C)C)n1 do in these assays?
PNC inhibitor: -82*; HttQ103 aggreg: -4%; HTT cytoprotect: -22%[10 µM]

What do the screens show for `Cc1cc(C)nc(SCc2nnc(SCC(=O)Nc3nc(-c4ccccc4)cs3)n2C)n1`?
PNC inhibitor: -12; HttQ103 aggreg: 16%; HTT cytoprotect: -9%[10 µM]

Results for CCC(OC(=O)c1cccs1)C(=O)NCc1ccco1 (configuration not stated) ?
PNC inhibitor: -101*; HttQ103 aggreg: -4%; HTT cytoprotect: -3%[10 µM]

How did COc1ccc(-c2nn(-c3ccccc3)cc2/C=N/NC(=O)c2ccc(Br)o2)cc1 do in these assays?
PNC inhibitor: -29; HttQ103 aggreg: 3.5µM*; HTT cytoprotect: -40%

Results for O=c1c2ccccc2sc2c(CO)ccc(NCCN3CCCCC3)c12 ?
HTT cytoprotect: -81%[10 µM]

How did COC(=O)C(C(C)=O)C(=O)C(Cc1ccccc1)NC(=O)OCc1ccccc1 (configuration not stated) do in these assays?
HTT cytoprotect: -20%[10 µM]

How did CCN1CCN(Cc2c(O)ccc3c2O/C(=C\C=C\c2ccccc2OC)C3=O)CC1 do in these assays?
PNC inhibitor: inconclusive; HttQ103 aggreg: -2%; HTT cytoprotect: 9%[10 µM]

Results for Cc1cccc(-n2c(C)cc(C=C3C(=O)c4ccccc4C3=O)c2C)c1 ?
PNC inhibitor: -85*; HttQ103 aggreg: 2%; HTT cytoprotect: 5%

How did COc1ccc(C(=O)NNC(=O)c2ccccn2)cc1 do in these assays?
PNC inhibitor: -18; HttQ103 aggreg: 0%; HTT cytoprotect: -46%[10 µM]

How did COc1ccc(C)cc1Nc1cc(C)nc2nc(C)nn12 do in these assays?
PNC inhibitor: 13; HttQ103 aggreg: 11%; HTT cytoprotect: -9%

How did CC(C)CCn1c(O)c(N=Nc2ccccn2)c2ccccc21 do in these assays?
PNC inhibitor: inconclusive; HttQ103 aggreg: 0%; HTT cytoprotect: 19%[10 µM]

How did CCCSc1cc(N2CCCC2)nc(-c2ccccc2)n1 do in these assays?
PNC inhibitor: -7; HttQ103 aggreg: -10%; HTT cytoprotect: 7%

How did COCCOc1nc2c(c(=O)n(C)c(=O)n2C)n1Cc1cccc(OC)c1 do in these assays?
PNC inhibitor: -28; HttQ103 aggreg: 8.9µM*; HTT cytoprotect: 10%

Results for O=c1cc(CSc2nnc(COc3ccccc3)n2-c2ccccc2)c2ccccc2[nH]1 ?
PNC inhibitor: 38; HttQ103 aggreg: 19%; HTT cytoprotect: 14%[10 µM]
